Hits are enriched below; roughly 27% of the tested compounds scored in any of these assays.
CYP2C9 activ – activators of human CYP2C9; recombinant CYP2C9, luciferin-H conversion, luminescence; hits give high values; factor 1 = untreated enzyme, 0 = blocked; activation factor at 5 µM; 96,000 compounds, 1.4% hits; AID 1024;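 active means activation factor of 2 or more for CYP2C9 at a 5 µM dose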;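 further: 0 = sulfaphenazole-blocked wells and 1 = vehicle-only wells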
CYP2C9 inh – blocks human cytochrome P450 2C9 | 96,000 compounds, 20% hits | P11712 | CYP2C9 Supersomes, luciferin-H conversion, luminescence | inhibition, % at 5 µM;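 active means blocking of liver enzyme CYP2C9 beyond about 50% at 5 µM, limit read from the data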
sEH inh – inhibitors of human soluble epoxide hydrolase | 91,000 compounds, 0.34% hits | recombinant human sEH enzymatic activity assay | inhibition, % at 2 µM; in the data active means inhibition above about 80%
sEH activator – activators of human soluble epoxide hydrolase; purified human sEH enzymatic activity, activator screen; activation, % at 2 µM; 91,000 compounds, 0.04% hits; AID 717; in the data active means activation above about 37%
CYP2C19 inhib – blocks human cytochrome P450 2C19; 96,000 compounds, 21% hits; CYP2C19 Supersomes, luciferin-H EGE luminescence, 30 min; P33261; inhibition, % at 5 µM; AID 778;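 active means CYP2C19 inhibition above a set limit at 5 µM in the primary screen, cut at about 50% in these data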;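 further: plate controls were negative control wells for no effect and 2.5 mM tranylcypromine positive control for full effect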
Target sequence (P33261 whole entry, looked up): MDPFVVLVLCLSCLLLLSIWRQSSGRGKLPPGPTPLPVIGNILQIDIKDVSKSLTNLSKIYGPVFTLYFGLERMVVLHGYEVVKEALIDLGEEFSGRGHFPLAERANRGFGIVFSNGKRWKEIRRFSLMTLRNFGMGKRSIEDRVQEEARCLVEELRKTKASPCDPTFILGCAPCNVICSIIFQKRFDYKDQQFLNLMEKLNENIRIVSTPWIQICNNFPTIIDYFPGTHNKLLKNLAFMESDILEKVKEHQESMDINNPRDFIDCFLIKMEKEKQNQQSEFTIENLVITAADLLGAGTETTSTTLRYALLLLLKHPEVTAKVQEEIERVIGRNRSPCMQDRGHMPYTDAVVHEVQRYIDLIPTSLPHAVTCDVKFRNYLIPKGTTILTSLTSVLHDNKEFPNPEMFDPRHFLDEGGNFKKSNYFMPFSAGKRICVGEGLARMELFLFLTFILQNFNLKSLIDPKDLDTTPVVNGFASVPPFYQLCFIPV
CYP2C19 activ – increases human CYP2C19 enzyme activity; P33261; recombinant CYP2C19, luciferin-H EGE luminescence; hits give high values; 0 = fully inhibited enzyme, 1 = untreated enzyme; activation factor at 5 µM; 96,000 tested, under 10 active;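 active means activation factor of at least 2 at 5 µM in the primary screen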;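 further: 0 = wells with 2.5 mM tranylcypromine and 1 = vehicle-only wells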
* = called active by the depositor; / = no result shown.

SMILES | CYP2C9 activ | CYP2C9 inh | sEH inh | sEH activator | CYP2C19 inhib | CYP2C19 activ
Cc1cc(Br)cc(C)c1NC(=S)NC(=O)CC(C)C | 1 | 2 | -12 | 16 | -4 | 1
CN(CC(=O)NCCc1ccccc1)S(=O)(=O)c1ccc(Br)cc1 | 1.8 | -76 | -4 | 5 | 47 | 0.5
COc1ccc(-c2oc3ncn4nc(Cc5ccccc5)nc4c3c2-c2ccc(OC)cc2)cc1 | 0.7 | 34 | -7 | 11 | 16 | 0.8
Cc1cc(N2CCN(S(=O)(=O)c3ccc(Cl)cc3)CC2)c2ccccc2n1 | 0.6 | 40 | 9 | -9 | 82* | 0.2
C/C(Cl)=C/CN1C(=O)C2C3C=CC(C3)C2C1=O (stereo not given) | 0.7 | 29 | -7 | 9 | 73* | 0.3
CCCN(CCC)CC(=O)Nc1cccc2c1OCO2 | 0.7 | 34 | -6 | 4 | 38 | 0.6
CCCCCN(C(=O)NC(=O)Nc1nncs1)S(C)(=O)=O | 0.4 | 61* | 13 | -11 | 7 | 0.9
Cc1cc(NCCCn2ccnc2)n2ncc(-c3ccc(Cl)cc3)c2n1 | 0.1 | 87* | -5 | 8 | 74* | 0.3
CCN(CC)C(=O)C1CCN(S(=O)(=O)c2ccc(C3CNC(=O)C3)cc2)CC1 (stereo not given) | 0.8 | 18 | -5 | 5 | 3 | 1
CCCCS(=O)CC(O)COc1ccc(C(C)(C)C)cc1 (stereo not given) | 0.9 | 8 | -8 | 10 | 58* | 0.4
O=C(Nc1cc(C(F)(F)F)ccc1N1CCOCC1)c1ccc(Cl)nc1 | 0.6 | 37 | -2 | 0 | 76* | 0.2
CC(NC(=O)NCc1cccnc1)(C(F)(F)F)C(F)(F)F | 0.7 | 33 | -3 | 3 | 77* | 0.2
NC(=O)C1CCN(C2CC(=O)N(c3ccc(F)c(Cl)c3)C2=O)CC1 (stereo not given) | 0.9 | 8 | -17 | 15 | -3 | 1
COCCNC(=O)c1ccccc1NC(=O)CN(c1ccc2c(c1)OCO2)S(C)(=O)=O | 0.1 | 92* | / | / | 86* | 0.1
Cc1ccc(S(=O)(=O)N(C)Cc2nc(-c3ccccn3)no2)cc1 | 1 | -1 | 8 | -5 | -7 | 1.1
CCOC(=O)CNC(=O)Cn1cnc2c(nnn2-c2ccc(C)cc2)c1=O | 1.2 | -16 | -11 | 11 | -9 | 1.1
CC(C)C(C)(C#N)NC(=O)CSc1nnc(-c2ccncc2)n1Cc1ccccc1 (stereo not given) | 0.5 | 52* | 5 | -5 | 80* | 0.2
Cc1cncn1CCc1nc2c3ccccc3nc(=S)n2[nH]1 | / | / | -16 | 16 | / | /
CCn1c(SCC(=O)N2CCOCC2)nnc1-c1cccs1 | 0.9 | 10 | -10 | 9 | 7 | 0.9
CC(C)c1[nH]c(=O)c(C#N)c2c1CSC(C)(C)C2 | 1 | 3 | 0 | 2 | 71* | 0.3
Cc1ccc(N2C(=O)CC(c3ccsc3)C3=C2CC(C)(C)CC3=O)cc1 (stereo not given) | 0.7 | 33 | 3 | -6 | 40 | 0.6
Nc1cc(C(=O)O)ccc1Nc1ccc(F)c(F)c1 | 1.1 | -10 | -10 | 6 | 2 | 1
c1ccc2c(N3CCCCCC3)nc(-c3ccncc3)nc2c1 | 0.2 | 80* | 0 | -4 | 76* | 0.2
Cc1c(N)cccc1-c1nc2ccccc2[nH]1 | / | / | 5 | -3 | / | /
O=C(O)Cn1c2c(c3ccccc31)CCCC2 | 0.9 | 11 | / | / | 3 | 1
SMILES | CYP2C9 activ | CYP2C9 inh | sEH inh | sEH activator | CYP2C19 inhib | CYP2C19 activ
CCc1nnc(NC(=O)CSc2ncnc3c2cnn3-c2ccc(OC)cc2)s1 | 0.7 | 28 | -6 | 7 | 32 | 0.7
CCN(CC#CCC1(O)c2ccccc2-c2ccccc21)C(C)C | 0.8 | 19 | 4 | -4 | 29 | 0.7
Cc1ccc(CNCc2ccccc2Cl)cc1 | 0.8 | 21 | -6 | 6 | 99* | 0
CCN(CCCNC(=O)C1CCN(S(=O)(=O)N2CCC3(CC2)OCCO3)CC1)c1ccccc1 | 0.6 | 38 | 90* | -90 | 53* | 0.5
CCOC(=O)C1C(=O)C(C(=O)OCC)C(c2cccnc2)NC1c1cccnc1 (stereo not given) | 0.8 | 22 | 6 | -8 | 33 | 0.7
Cc1nc(NC(=O)c2ccccc2)sc1-c1csc(Nc2ccc(F)cc2)n1 | 1.9 | -87 | 66 | -64 | 78* | 0.2
C/C(=N\NC(=O)C1CCCN(S(=O)(=O)c2ccccc2)C1)c1ccncc1 (stereo not given) | 0.3 | 69* | 31 | -29 | 49 | 0.5
COc1ccccc1CC1(C)NC(=O)N(CC(=O)N2CCc3ccccc3C2)C1=O (stereo not given) | 0.3 | 70* | -3 | 1 | 12 | 0.9
CCOc1cc(S(=O)(=O)N2CCN(Cc3ccccc3)CC2)ccc1Br | 0.6 | 41 | 0 | 0 | 97* | 0
COc1ccc(C2=CC(c3ccc(F)cc3)n3nnnc3N2)cc1 (stereo not given) | 0.1 | 93* | / | / | 52* | 0.5
O=C(NCC(=O)N(c1ccc2c(c1)OCO2)C(C(=O)NC1CCCC1)c1cccs1)c1ccco1 (stereo not given) | 1 | 3 | 5 | -5 | 3 | 1
Cc1nc2ccccc2n1S(=O)(=O)c1ccc(S(=O)(=O)N2CCCCCC2)cc1 | 0.7 | 26 | -6 | 8 | 11 | 0.9
CSc1nnc2c3cc(C)ccc3n(Cc3ccccc3)c2n1 | 0.7 | 30 | / | / | 8 | 0.9
CCOC(=O)Nc1c(O)ccc2oc(C)c(-c3ccccc3)c12 | 0.8 | 24 | 7 | -7 | 21 | 0.8
CCCCCCC(=O)Nc1ccc(C(=O)N2CCCC2)cc1 | 1.1 | -8 | 44 | -44 | 2 | 1
CCOC(=O)CSC1=C(C#N)C(c2ccc(C)cc2)C(C(=O)OC)C(=O)N1 (stereo not given) | 0.5 | 47 | -2 | 3 | 54* | 0.5
CC(=O)N1CCN(c2cc(N3CCc4ccccc4C3)c(F)cc2[N+](=O)[O-])CC1 | 0.5 | 54* | 0 | 2 | 37 | 0.6
CC1Cc2ccccc2N1C(=O)COC(=O)c1cccnc1Cl (stereo not given) | 1 | 4 | -19 | 22 | 53* | 0.5
COC(=O)C(C(=O)OC)C(C)C(C(=O)OC)C(=O)OC | 1.1 | -14 | -13 | 13 | -9 | 1.1
Cc1ccc(S(=O)(=O)Nc2ccc3c(c2)ncn3C(C)(C)C)cc1 | 0.2 | 80* | / | / | 92* | 0.1
Cc1ccc(NC(=O)C(C)Sc2nnc(-c3cccnc3)n2-c2ccccc2)cc1 (stereo not given) | 1 | -4 | 1 | -1 | 1 | 1
CS(=O)(=O)N(CC(=O)NCc1ccc(Cl)cc1)C1CCCCC1 | / | / | 14 | -12 | / | /
COc1ccc(Br)c(C(=O)Nn2c(C)nc3ccccc3c2=O)c1 | 0.5 | 54* | 14 | -11 | -11 | 1.1
Cc1cc(=O)oc2cc(OCc3cc4c(cc3Cl)OCO4)ccc12 | 0.7 | 30 | -10 | 9 | 15 | 0.9
CCOC(=O)Cc1csc(NS(=O)(=O)c2ccc3c4c(cccc24)C(=O)N3CC)n1 | 0 | 95* | / | / | 44 | 0.6
COC(=O)c1cc(NC2c3ccccc3C(=O)N2c2cccnc2)cc(C(=O)OC)c1 (stereo not given) | / | / | -2 | 1 | / | /
